The text below walks through data of the supplement of paper PMC10849652.

SMILES strings stand for the structures. About 7,900 targets were measured; listed, in parts, are those with a hit and a random draw of the rest. About 0.6% of all pairs of compound and target were hits.

YIPF6, sequence (Q96EC8 whole entry, looked up): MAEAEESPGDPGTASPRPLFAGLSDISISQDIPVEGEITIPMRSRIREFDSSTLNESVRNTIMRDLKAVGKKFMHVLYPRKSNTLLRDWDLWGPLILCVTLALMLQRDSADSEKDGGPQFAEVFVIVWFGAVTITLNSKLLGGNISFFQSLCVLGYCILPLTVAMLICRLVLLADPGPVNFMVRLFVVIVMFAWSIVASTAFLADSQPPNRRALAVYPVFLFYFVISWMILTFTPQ

This experiment addresses YIPF6 (UniProt Q96EC8). In words: log2 fold change, soluble protein after heating vs DMSO (PISA); higher = thermal stabilisation; K562 cells, 10 uM, 30 min; active = over 0.2 and 3.5 SD of the protein, either way, in both replicates (recomputed). The method, boiled down: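 K562 cells at 2×10^6 cells/mL were given 10 μM compound for 30 min. Aliquots then went through 3 min of heating across 48°C-58°C, were pooled, and were extracted in PBS with 0.5% NP-40 at 4°C, and the supernatant after 21,000xg for 90 min was quantified by TMTpro 16plex LC-MS/MS with channel sums equalised. Thermal stability relative to control samples, from duplicates, is given as log2 fold change.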
Turning to `NCC(=O)Nc1ccc(-n2nc(C(F)(F)F)cc2-c2ccc3c(ccc4ccccc43)c2)cc1`, the log2 fold change is 0.071 (inactive).
With `COc1ccc(Cn2ccc3ccc(C(=O)NO)cc32)cc1`, the log2 fold change was -0.019 (inactive).
Then `COc1cc(C(=O)O)ccc1NC(=O)[C@@H]1N[C@@H](CC(C)(C)C)[C@](C#N)(c2ccc(Cl)cc2F)[C@H]1c1cccc(Cl)c1F` [idasanutlin], with -0.008 (inactive); and `C/C(=N\NC(=O)c1cccc(S(=O)(=O)N2CCOCC2)c1)c1cc(Cl)ccc1O`, with -0.067 (inactive); and `Cc1ccc2c(=O)c3ccccc3n(CCCN)c2c1C`, with 0.145 (inactive).
As for `CCCCN(Cc1ccc(C(=O)NO)cc1)C(=O)Nc1ccccc1` [Nexturastat A], the log2 fold change was -0.011 (inactive).
The same measure for `COC(=O)[C@H](CCSC)NC(=O)c1ccc(NC[C@@H](N)CS)cc1-c1ccccc1`: 0.041 (inactive); for `O=C(CCCCCCNC(=O)c1cnc(N(c2ccccc2)c2ccccc2Cl)nc1)NO` [citarinostat]: 0.011 (inactive); for `Cc1ccc(-n2nc(C(C)(C)C)cc2NC(=O)Nc2ccc(OCCN3CCOCC3)c3ccccc23)cc1` [doramapimod]: -0.036 (inactive).
Turning to `CC(C)(O)CC(=O)NCCn1ccc2ncnc(Nc3ccc(Oc4cccc(C(F)(F)F)c4)c(Cl)c3)c21`, the log2 fold change is 0.019 (inactive).
The same measure for `CC(C)(C)Cn1c(N)nc2ccc(-c3[nH]c(C(C)(C)C)nc3-c3ccc(F)cc3)nc21` [ralimetinib]: -0.045 (inactive); for `CC(C)c1cnn2c(NCc3ccccc3)cc(NCCCCCCN)nc12`: -0.044 (inactive).
